Compounds with a hit are over-represented: about 18% of the library has one in this group of screens.
Six1-Eya2 blk = Six1/Eya2 interaction inhibition. AlphaScreen GST-Six1/His-Eya2 binding, biochemical; stronger effect = lower value. activity change, % (concentration not given with the values). hit rate 0.56% among 360,000. AID 651725; in the data active means activity change below about -65%; inconclusive means mostly about -30% to -63%
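AlphaScreen luminescence read after one hour at 37 °C in darkness. Pin-transferred compounds met GST-Six1 and His-Eya2 protein (5X stock 250 nM/500 nM) plus glutathione donor and Ni-chelate acceptor beads (5X, 50 ug/mL).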
CtBP-E1A inh = inhibitors of CtBP/E1A interaction; AlphaScreen GST-E1A/His-CtBP binding, 1536-well; stronger effect = lower value; activity change, % (concentration not given with the values); hit rate 0.49% among 340,000; AID 651724; in the data active means activity change below about -65%; inconclusive means mostly about -30% to -63%
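Homogeneous bead-based format: GST-tagged E1A captured on glutathione donor beads, His-tagged CtBP on nickel acceptor beads; compounds precede bead addition by 2 h at 37 °C.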
TDP1 block = inhibitors of human tyrosyl-DNA phosphodiesterase TDP1; Q9NUW8; recombinant TDP1, AlphaScreen DNA substrate cleavage; Potency, µM (doses to about 130 µM), for inactives: top-dose activity change, negative = inhibition, hits mostly inhibitors; hit rate 0.28% among 350,000; AID 485290; further: potency means the concentration at half of the fitted maximal effect; nearly all actives have a fitted effect of over 40% in size
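E. coli-derived human Tdp1, 1 nM final. Cpd preinc 15 min RT; substrate 15 nM final, 5 min RT; AS bead mix 10 ug/ml final, 10 min RT. Signal loss = tyrosine-FITC cleavage. No-enzyme wells = max signal.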
DT40 TDP1 no CPT = qHTS for Inhibitors of human tyrosyl-DNA phosphodiesterase 1 (TDP1): qHTS in cells in absence of CPT | DT40 Tdp1-/- hTDP1 cells, no CPT, ATP luminescence, 48 h | Potency, µM (series often up to 46.2 µM), inactives show at the highest dose activity change, negative = growth inhibition, hits mostly inhibitors | hit rate 15% among 420,000; further: potency means the concentration at half of the fitted maximal effect; nearly all actives have a fitted effect of over 55% in size
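Stably hTDP1-transfected Tdp1-null chicken DT40 cells were treated with library compounds minus camptothecin and grown for at least 48 hr at 37 °C, after which cellular ATP was quantified by luminescence.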
DT40 TDP1 CPT = growth inhibition of DT40 Tdp1-/-;hTDP1 cells with camptothecin (screen for TDP1 inhibitors); chicken DT40 Tdp1-/-;hTDP1 cells + 20 nM CPT, ATP luminescence, 48 h; Potency, µM (series often up to 46.2 µM), for inactives: top-dose activity change, negative = growth inhibition, hits mostly inhibitors; hit rate 12% among 420,000; further: potency means the concentration at half of the fitted maximal effect; nearly all actives have a fitted effect of over 55% in size
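Chicken DT40 Tdp1-/- cells complemented with human TDP1, 400 cells/well, exposed to compounds plus 20 nM camptothecin for at least 48 h at 37 C; viability read as ATP content by CellTiter-Glo luminescence.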
IL-1B inflam inh = blocks inflammasome-driven IL-1 beta release | THP-1 LPS/ATP IL-1B secretion, AlphaLISA, 16 h; stronger effect = lower value | hit rate 4.7% among 360,000 | activity change, % at 57.5 µM; in the data active means activity change below about -50%; inconclusive means mostly about -30% to -49%
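Secreted IL-1B measured by AlphaLISA bead assay after 16 h compound exposure of THP-1 cells; compounds (final up to 57.5 uM) added 1 h before LPS (250 ng/mL) and ATP (1.25 mM) stimulation; lower signal means less secretion.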
Starred values were filed as active, the others as inactive; ? = inconclusive; . = not tested or not shown; [ ] = another dose, or the depositor's remark. Unless noted, the call rests on the fitted dose curve; in most records, active means well fitted curve in the direction sought with a large enough effect; inconclusive means small, poorly fitted or top-dose-only effect, or another doubt; inactive means no such curve, though single readings can be large; an effect the other way counts as inactive or inconclusive. On the % scale 0 is the no-effect control and ±100 the full control effect.

SMILES	Six1-Eya2 blk	CtBP-E1A inh	TDP1 block	DT40 TDP1 no CPT	DT40 TDP1 CPT	IL-1B inflam inh
CN(C(=O)c1cccc(NC(=O)Cc2ccccc2)c1)c1ccccc1	1	8	.	?	?	28
O=C(O)C(Cc1c[nH]c2ccccc12)N1C(=O)c2ccccc2C1=O (configuration not stated)	-1	-1	0%	24%	-3%	25
CCOC(=O)C1(Cc2cccc(OC)c2)CCCN(Cc2nccn2CC)C1 (configuration not stated)	2	-7	6%	13µM*	15µM*	-4
COc1ccc(/C=C/C(=O)O)cc1COc1ccccc1C	13	5	3%	-23%	-15%	25
CC(=O)[C@H]1CC[C@H]2[C@@H]3CC=C4C[C@@H](O)CC[C@]4(C)[C@H]3CC[C@]12C	3	4	.	?	?	44
CCc1nnc(NC(=O)CN2C(=O)CCC2=O)s1	4	8	2%	?	-2%	10
CC(=O)c1ccc(N2CCN(C(=O)CCS(=O)(=O)c3ccc(C)cc3)CC2)cc1	-7	-1	4%	15µM*	?	14
Cc1cccc(Cn2c(NC3CCCC3)nc3c2c(=O)[nH]c(=O)n3C)c1	-21	-2	.	23µM*	?	-14
CCC(=O)c1ccc(OCC(=O)Nc2ccc(N3CCOCC3)cc2N2CCOCC2)cc1	-1	2	2%	-12%	-2%	-1
O=C(COc1ccc2ccccc2c1Br)Nc1cccnc1	-12	0	-9%	?	16µM*	?
COc1cc(NC(=O)c2cc3nc(C)cc(C)n3n2)c(OC)cc1Cl	-20	-16	11%	?	-20%	?
COC(C[C@@H]1O[C@@H]1[C@H](O)[C@H](C)OCc1ccccc1)OC	3	3	2%	-2%	-7%	32
COc1ccc(C(=O)CCC(=O)O)c(C)c1	4	3	-3%	-15%	-20%	27
CCCc1nc2c(C)cc(Br)cn2c1Cc1ccccc1C(F)(F)F	2	15	.	23µM*	23µM*	39
Cc1ccc(NC(=O)c2cc3c(=O)n(Cc4ccco4)ccc3nc2C)cc1C	.	.	8%	?	26µM*	.
NS(=O)(=O)c1ccc(NC(=O)CN2CCN(S(=O)(=O)/C=C/c3ccccc3)CC2)cc1	4	-2	.	-15%	-4%	4
O=C(O)c1ccc(N/N=C/c2ccc3nccnc3c2)cc1	-25	-11	-3%	12µM*	12µM*	-9
COCC(=O)Nc1ccc2c(c1)[C@@H]1C[C@H](CC(=O)NCc3cccc(F)c3)O[C@@H](CO)[C@@H]1O2	-2	6	.	-19%	-23%	9
CC1CCc2nc(NC(=O)COc3ccc(C(C)(C)C)cc3)sc2C1 (configuration not stated)	.	.	3%	?	?	.
CCc1ccc(-n2nc(CO)c(C(=O)NCCOC)n2)cc1	.	.	-7%	-20%	-16%	.
Cc1ccc(SCc2nc(-c3ccc(C(=O)Nc4cc(C)ccc4C)cc3)oc2C)cc1	.	.	6%	8.2µM*	8.2µM*	.
O=C(c1ccco1)N1CCN(c2ncnc3c(-c4ccccc4)nsc23)CC1	-15	-14	-4%	21µM*	18µM*	-7
CC(/C=C/c1ccccc1)=N/NC(=O)c1cnccn1	-86*	-5	-5%	-16%	8%	?
O=C(NCCCN1CCCC1)[C@H](CSCc1ccccc1)N1Cc2ccccc2C1=O	-5	-2	.	29µM*	?	-30
CCCN(CC(=O)Nc1ccc(C)cc1Br)CC(=O)Nc1ccc(F)c(F)c1F	0	-2	-5%	18µM*	?	-29

Assay outcomes (PubChem)
